Only some compounds are listed: those with a hit (about 0.9% of all), similar ones and a draw of the others.
SRC1 TRFRET art: TR-FRET detection interference compounds, primary screen, artefact control for PPARgamma SRC-1 recruitment agonists, biochemical, TR-FRET emission ratio; TR-FRET detection artefact counter-screen; active compounds read high; 0.34% of 99,000 active; TR-FRET ratio at 8 µM; in the data active means TR-FRET ratio above about 2300
SRC3 TRFRET art: TR-FRET detection interference compounds, artefact control for PPARgamma SRC-3 recruitment agonists, biochemical, TR-FRET ratio | TR-FRET artefact counter-screen, PPARgamma/SRC-3 format; active compounds read high | 0.39% of 99,000 active | TR-FRET ratio at 8 µM
PPARg SRC-3 ag: PPARgamma agonists recruiting SRC-3 coactivator, primary screen, biochemical. Peroxisome proliferator-activated receptor gamma (Homo sapiens), P37231. biochemical PPARgamma/SRC-3 coactivator recruitment assay. activation, % at 8 µM. 0.26% of 200,000 active. AID 731, 2007; in the data active means activation above about 23%;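 further: 0% = DMSO and 100% = reference agonist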
Target sequence (P37231 whole entry, looked up): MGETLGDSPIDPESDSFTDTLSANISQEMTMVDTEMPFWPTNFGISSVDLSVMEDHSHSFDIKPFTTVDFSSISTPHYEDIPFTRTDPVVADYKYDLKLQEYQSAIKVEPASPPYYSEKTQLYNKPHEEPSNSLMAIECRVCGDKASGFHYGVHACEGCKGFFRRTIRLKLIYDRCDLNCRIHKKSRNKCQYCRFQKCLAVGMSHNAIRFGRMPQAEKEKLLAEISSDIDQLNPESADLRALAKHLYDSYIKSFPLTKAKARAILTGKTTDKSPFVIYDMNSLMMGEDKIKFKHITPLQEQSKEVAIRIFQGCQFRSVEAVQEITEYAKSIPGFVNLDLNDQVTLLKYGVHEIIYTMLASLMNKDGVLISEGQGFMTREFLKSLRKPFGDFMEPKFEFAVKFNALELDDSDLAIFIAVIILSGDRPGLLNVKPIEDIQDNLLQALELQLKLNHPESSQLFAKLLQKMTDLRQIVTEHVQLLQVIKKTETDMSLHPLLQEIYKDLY
TR-FRET SRC-2 ct: TR-FRET signal artefacts, primary screen, artefact control for PPARgamma SRC-2 agonist project, biochemical | TR-FRET artefact counter-screen; active compounds read high | TR-FRET ratio at 8 µM | 0.4% of 200,000 active | AID 1049, 2008
PPARg SRC-1 ag: PPARgamma agonists recruiting SRC-1 coactivator, primary screen, biochemical; activation, % at 8 µM; 0.41% of 200,000 active; AID 631, 2007; PPARgamma-SRC-1 coactivator recruitment biochemical assay; Peroxisome proliferator-activated receptor gamma (Homo sapiens), P37231; in the data active means activation above about 19%;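 further: 0% = DMSO and 100% = reference agonist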
PPARg SRC2 recr: agonists of PPARg-SRC-2 recruitment, primary screen, biochemical, HTS; Peroxisome proliferator-activated receptor gamma (Homo sapiens), P37231; AID 1032, 2008; activation, % at 8 µM; PPARgamma LBD-SRC-2 recruitment; 0.34% of 200,000 active; in the data active means activation above about 22%;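 further: 0% = vehicle and 100% = reference agonist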
PPARg SRC2 conf: agonists of PPARgamma SRC-2 coactivator recruitment, confirmation, biochemical, HTS; activation, % at 8 µM; shares compounds with PPARg SRC-3 ag; biochemical SRC-2 recruitment by PPARgamma; 52% of 790 active; AID 1297, 2008; in the data active means activation above about 22%;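 further: 0% = vehicle alone and 100% = reference agonist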
PPARg SRC1 conf: PPARgamma agonists recruiting SRC-1 coactivator, confirmation, biochemical | shares compounds with PPARg SRC-3 ag | PPARgamma–SRC-1 coactivator recruitment biochemical assay | activation, % at 8 µM | 43% of 790 active; in the data active means activation above about 20%;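 further: 0% = vehicle wells and 100% = reference agonist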
PPARg SRC3 ag: PPARgamma-driven SRC-3 coactivator recruitment agonists, confirmation, biochemical | shares compounds with PPARg SRC-3 ag | biochemical PPARgamma-SRC-3 coactivator recruitment, agonist mode | activation, % at 8 µM | 29% of 790 active | AID 1301, 2008; in the data active means activation above about 24%;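 further: 0% = vehicle wells and 100% = reference agonist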
Starred values were filed as active, the others as inactive; · = no result shown. Unless noted, no stated cut-off is given here; in the data, active means TR-FRET ratio above about 2000; inactive means the rest.

SMILES	SRC1 TRFRET art	SRC3 TRFRET art	PPARg SRC-3 ag	TR-FRET SRC-2 ct	PPARg SRC-1 ag	PPARg SRC2 recr	PPARg SRC2 conf	PPARg SRC1 conf	PPARg SRC3 ag
Cc1cc(N2CCCC2)nc2ccc(NC(=S)NCCCN3CCC(C)CC3)cc12	1885	1637	8	1433	4	4	·	·	·
COc1c(F)c(F)c(C(=O)Nc2ccc3oc(-c4ccncc4)nc3c2)c(F)c1F	·	·	74*	1606	82*	3	71*	66*	49*
COc1ccc2nc(C)cc(SCC(=O)NNC(=O)COc3ccc(C)cc3)c2c1	·	·	11	1879	16	16	·	·	·
Cc1cccc(N2C(=O)CC(Sc3nc(C)cc(C)n3)C2=O)c1 (stereo not given)	·	·	2	1638	-5	6	·	·	·
CCCCn1c(SCC(=O)Nc2cc(C)on2)nc2ccccc2c1=O	·	·	13	1385	22*	-6	6	5	4
COc1ccc(C(=O)Nc2cccc3c2C(=O)NC3=O)cc1S(=O)(=O)N1CCOCC1	·	·	14	1625	21*	-3	-3	-4	-2
Cc1nnc(N2C(=O)C(O)=C(C(=O)c3ccco3)C2c2ccc(F)cc2)s1 (stereo not given)	·	·	49*	2061*	28*	38*	41*	32*	28*
C=CCn1c(=S)[nH]c2scc(-c3cccs3)c2c1=O	3938*	3585*	42*	3332*	68*	76*	78*	55*	47*
Cc1cc(C)n(-c2ccc(C(=O)OCC(=O)c3ccc(Br)s3)cc2)n1	·	·	36*	3035*	20*	28*	29*	22*	20
CCCCc1ccc(/C=C(\C#N)C(N)=S)s1	1995	1538	-1	1625	4	0	·	·	·
O=[N+]([O-])c1cc(-c2ccc(/C=N/c3nc4ccccn4c3-c3ccco3)o2)ccc1Cl	·	·	27*	1804	16	16	12	6	7
COc1ccc2nc(SCC(=O)N3CCCCC3)c(C#N)cc2c1	1902	1673	4	1479	4	-3	·	·	·
CCOC(=O)c1c(NC(=O)CSc2nnc(-c3ccccc3)o2)sc(C(C)=O)c1C	·	·	20	1725	12	11	·	·	·
COc1ccc(-c2csc(N(CCCN(C)C)C(=O)c3cccs3)n2)cc1	1918	1557	0	1458	2	2	·	·	·
C=CCOc1c(Cl)cc(CNc2ccc(N(C)C)cc2)cc1OC	·	·	120*	2956*	60*	103*	9	9	6
COc1ccccc1C(=O)Nc1ccc(Br)cc1C	1815	1612	3	1616	5	12	·	·	·
Cn1c(=S)[nH]c2scc(-c3cccs3)c2c1=O	3197*	2495*	27*	2702*	50*	42*	57*	41*	37*
CCOC(=O)c1c(-c2ccccc2)csc1NC(=O)c1ccc(S(=O)(=O)N2CC(C)OC(C)C2)cc1 (stereo not given)	·	·	-1	1345	-3	-6	·	·	·
CCn1c(=S)[nH]c2scc(-c3cccs3)c2c1=O	3314*	2804*	39*	2915*	52*	49*	60*	44*	39*
CCOc1ccc(NC(=O)CSc2nnc(COc3c(C)cccc3C)o2)cc1	·	·	5	1486	-1	3	·	·	·
CCOC(=O)c1c(N)sc(=S)c2c1CCC2	·	·	34*	2147*	19*	27*	6	6	6
O=C(CCSc1ccc(Cl)cc1)Nc1cccnc1	1747	1738	7	1502	5	3	·	·	·
Cc1cc2cc(CNC(=O)c3cc4ccccc4o3)ccc2n1C	·	·	32*	2988*	22*	18	41*	32*	23
C=CCON/C(CCC)=C1\C(=O)C(C(=O)OC)C(C)(C)CC1=NC (stereo not given)	1914	1529	-1	1527	-5	-2	·	·	·
N#C/C(=C\c1ccc(N2CCOCC2)o1)c1nc2ccccc2[nH]1	·	·	23	1740	25*	26*	4	13	11
SMILES	SRC1 TRFRET art	SRC3 TRFRET art	PPARg SRC-3 ag	TR-FRET SRC-2 ct	PPARg SRC-1 ag	PPARg SRC2 recr	PPARg SRC2 conf	PPARg SRC1 conf	PPARg SRC3 ag
CCCC(=O)C1=C(O)C(C(=O)OC)C(C)(C)CC1=Nc1ccc(N)cc1 (stereo not given)	·	·	1	1498	5	2	·	·	·
Cn1c(=O)cc(SCC(=O)NCCCN2CCOCC2)c2ccccc21	·	·	46*	2011*	30*	28*	13	8	9
COc1ccc(-n2c(-c3ccco3)n[nH]c2=S)cc1	·	·	21	1858	22*	14	20	11	13
Cn1c(C(=O)N2CCN(Cc3ccc4c(c3)OCO4)CC2)cc2c(=O)n(C)c3ccccc3c21	·	·	-1	1748	6	7	·	·	·
COc1ccc(C2C(C(=O)c3cccs3)=C(O)C(=O)N2c2nnc(C)s2)cc1OC (stereo not given)	·	·	9	1679	13	8	·	·	·
Cc1cc(NC(=O)COc2ccc3oc4ccccc4c3c2)no1	·	·	11	1701	27*	21	12	13	7
O=c1/c(=C/c2ccc(O)c([N+](=O)[O-])c2)sc2nc3ccccc3n12	1575	1579	-1	1432	-1	6	·	·	·
O=C(COC(=O)c1ccccc1O)Nc1ncc(Cl)cc1Cl	2036	1607	0	1547	4	9	·	·	·
CCOC(=O)c1sc(=NC(=O)COc2ccc(Cl)cc2)n(C)c1C	1669	1434	3	1448	-3	5	·	·	·
O=C(Nc1ccc2oc(-c3ccccc3)nc2c1)c1ccccc1F	·	·	-17	1684	14	8	·	·	·
COc1ccc(-n2c(O)c(/C=N/NS(=O)(=O)c3cccc([N+](=O)[O-])c3)c3ccccc3c2=O)cc1OC	1942	1532	6	1428	22*	-5	·	·	·
O=C(c1cc2c(s1)-c1ccccc1OC2)N1CCN(c2ccccn2)CC1	·	·	30*	2008*	30*	22*	34*	30*	20
CN(Cc1cn(-c2ccccc2)nc1-c1ccc(Cl)cc1)C(=O)CCC(=O)O	1882	1561	5	1485	1	-5	·	·	·
CCOC(=O)c1c(NC(=S)NCC2CCCO2)sc(C)c1C (stereo not given)	1647	1486	11	1762	1	1	·	·	·

Screening data deposited in PubChem by The Scripps Research Institute Molecular Screening Center.
